SENP6 block – inhibitors of human SENP6 protease; hit rate 1.8% among 330,000; AID 2599; Recombinant SENP6 catalytic domain, aminoluciferin luminescence; inhibition, % at 10 µM; Q9GZR1;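 active = inhibition above about 50% at the single tested dose, limit read from the data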;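 note: plate controls were DMSO wells with enzyme for no effect and DMSO wells lacking enzyme for full effect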
SENP7 block – blocks the human protease SENP7; Q9BQF6; recombinant SENP7, Z-RLRGG-aminoluciferin luminescence, 40 min; inhibition, % at 5 µM; hit rate 1.5% among 330,000;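 active = inhibition above about 50% at the single test dose, limit read from the data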;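 note: plate controls were DMSO with enzyme for no effect and no enzyme buffer wells for full effect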
Target sequence (Q9BQF6 706-1050 limits assumed): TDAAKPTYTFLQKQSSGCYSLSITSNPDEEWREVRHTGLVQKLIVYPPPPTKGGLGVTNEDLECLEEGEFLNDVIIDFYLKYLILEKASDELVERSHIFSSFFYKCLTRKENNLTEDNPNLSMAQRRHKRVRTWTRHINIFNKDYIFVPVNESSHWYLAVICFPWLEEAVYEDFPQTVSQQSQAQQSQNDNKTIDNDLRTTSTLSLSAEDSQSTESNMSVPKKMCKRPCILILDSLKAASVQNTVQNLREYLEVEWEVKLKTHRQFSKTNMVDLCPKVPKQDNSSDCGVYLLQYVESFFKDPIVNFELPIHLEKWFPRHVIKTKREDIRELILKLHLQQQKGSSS
SENP8 block-1 – blocks human SENP8 cleavage of Nedd8 substrate | Q96LD8 | recombinant SENP8, Nedd8 substrate fluorescence | inhibition, % at 20 µM | hit rate 0.64% among 360,000 | AID 602440; in the data active = inhibition mostly above about 40%, no sharp cut-off; inactive = mostly below about 27%
C8 TRAIL sens – sensitizes caspase-8 expressing cells to TRAIL | hit rate 1% among 360,000 | NB7+C8 cells + TRAIL, ATPlite viability luminescence | AID 624354 | inhibition (viability loss, TRAIL sensitization), % at 10 µM;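 active = compounds causing at least 50% loss of cell viability in the single-dose screen, relative to plate controls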
SENP8 block-2 – blocks the human protease SENP8. Q96LD8. purified SENP8, Z-RLRGG-aminoluciferin cleavage, luminescence. inhibition, % at 10 µM. hit rate 1.2% among 330,000; in the data active = inhibition above about 50%
PPC-1+TRAIL kill – compounds killing PPC-1 cancer cells with TRAIL present (potentiator screen, no TRAIL-free arm) | cell killing (% activity), % at 4 µM or 5 µM | PPC-1 cells + TRAIL, ATPLite viability luminescence | hit rate 0.41% among 220,000;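 active = cell killing above 50% in the first pass at 4 µM, then a duplicate retest at 5 µM averaging 50% or more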;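 note: plate controls were cells with TRAIL plus DMSO for no effect and medium-only wells lacking cells for full effect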
SENP8 conf – human SENP8 inhibition, confirmed; shares compounds with SENP7 block; hit rate 40% among 6,200; AID 488912; inhibition, % at 12.5 µM; Recombinant SENP8, Z-RLRGG-aminoluciferin luminescence, 60 min;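 active = mean inhibition across replicates above about 50%, limit read from the data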
SENP6 confirm – human SENP6 inhibition, confirmed | shares compounds with SENP7 block | recombinant SENP6, Z-RLRGG-aminoluciferin luminescence | inhibition, % at 12.5 µM | hit rate 58% among 6,200 | AID 488915
SENP7 conf – confirmation of human SENP7 protease inhibitors; shares compounds with SENP7 block; recombinant SENP7, Z-RLRGG-aminoluciferin luminescence, 40 min; inhibition, % at 12.5 µM; hit rate 69% among 6,200
Casp3 select – selectivity test for SENP inhibitors: human caspase-3 inhibition; shares compounds with SENP7 block; purified caspase-3, Z-DEVD-aminoluciferin luminescence, 60 min; inhibition, % at 12.5 µM; hit rate 60% among 6,200; AID 488918;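 active = mean inhibition above about 50%, limit read from the data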;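 note: plate controls were enzyme with DMSO for no effect and wells without caspase-3 for full effect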
Target sequence (P42574 28-227 limits assumed): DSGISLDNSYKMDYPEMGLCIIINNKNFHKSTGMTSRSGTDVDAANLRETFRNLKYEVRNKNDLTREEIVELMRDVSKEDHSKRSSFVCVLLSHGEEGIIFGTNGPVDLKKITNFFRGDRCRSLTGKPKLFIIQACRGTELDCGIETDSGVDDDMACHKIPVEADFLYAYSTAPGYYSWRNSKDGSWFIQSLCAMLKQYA
Luc interf – interferes with luciferase luminescence in SENP counter-screen; inhibition, % at 12.5 µM; hit rate 39% among 6,200; shares compounds with SENP7 block; Pre-incubated SENP8/Z-RLRGG-aminoluciferin, luciferase luminescence interference; AID 488919;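 active = mean inhibition above about 50% when retested at one dose, limit read from the data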;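 note: plate controls were DMSO wells with completed reaction for no effect and substrate without enzyme for full effect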
* hit, by the source's call; i = inactive; x = no result shown. Compounds with a hit are over-represented: about 3% of the library has one in this group of screens.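 Rule for the calls, unless noted: active = mean inhibition above about 50% in the one-dose retest (limit read from the data); inactive = the rest.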

SMILES	SENP6 block	SENP7 block	SENP8 block-1	C8 TRAIL sens	SENP8 block-2	PPC-1+TRAIL kill	SENP8 conf	SENP6 confirm	SENP7 conf	Casp3 select	Luc interf
O=c1oc(-c2ccco2)nc2sc3c(c12)CCCC3	72.0*	-10.5	-173.3	21.4	42.4	-2.8	65.7*	54.1*	51.9*	26.7	29.4
COc1ccc(-c2cn3ccc4ccccc4c3n2)cc1	92.2*	92.3*	i	46.0	83.4*	38.0	29.6	85.6*	100.3*	86.8*	46.1
CCOC(=O)C1CCCN(C(=O)CCNS(=O)(=O)c2ccc(Br)cc2)C1 (configuration not stated)	-12.9	-7.9	11.3	0.7	-6.3	x	x	x	x	x	x
N#CCSc1nc2ccccc2o1	-16.6	8.0	7.1	4.1	-1.5	29.6	x	x	x	x	x
COc1ccc(C(=O)CSc2nnc(Cc3ccccc3)o2)cc1	-38.3	59.5*	10.3	-1.5	-8.8	8.0	6.6	9.4	8.1	4.1	3.1
Cc1ccc(S(=O)(=O)N/N=C\c2cn(CC(N)=O)c3ccccc23)cc1	-1.2	6.3	4.8	-8.5	-0.1	x	x	x	x	x	x
Cc1ccc(-c2nc3cc(NC(=O)C(C)C)ccc3o2)cc1C	94.6*	98.4*	-280.4	37.2	92.3*	21.6	4.8	23.1	12.2	76.7*	2.9
O=C(NCC(F)(F)F)c1[nH]c(C(F)(F)F)nc1-c1ccccc1	x	x	25.4	-8.5	x	x	x	x	x	x	x
Cc1c(C(=O)Nc2ccc(Nc3ccccc3)cc2)cccc1[N+](=O)[O-]	7.7	0.0	20.2	3.7	0.0	x	x	x	x	x	x
CS(=O)(=O)N(CC(=O)N1CCCC1)C1CCCCC1	x	x	24.3	0.7	x	x	x	x	x	x	x
Cc1cccn2cc(-c3ccc(F)cc3)cc12	-6.1	1.8	-309.6	0.7	6.9	3.2	x	x	x	x	x
Nc1ccn(CC(=O)NCCNc2ccc([N+](=O)[O-])cn2)c(=O)n1	-17.5	-2.8	20.4	-12.4	-6.8	x	x	x	x	x	x
Cc1ccc(NC(=O)C(=O)c2ccc(C)cc2)cc1	65.0*	62.2*	9.3	7.2	54.4*	x	59.1*	58.7*	86.6*	59.5*	34.8
COc1cccc(C(=O)OC(C)C(=O)NCC2CCCCC2)c1 (configuration not stated)	0.2	0.6	17.7	-11.0	-8.3	x	x	x	x	x	x
CCN(CC(=O)N1CCOCC1)S(=O)(=O)c1ccc(Cl)cc1	-5.2	-7.2	11.4	-12.8	9.7	x	x	x	x	x	x
Cc1cc(C)c(NC(=O)C2CCCN2CCC(C)C)c(C)c1 (configuration not stated)	-2.6	-0.8	23.0	12.4	-1.8	-7.5	x	x	x	x	x
Cc1cc2ncc(-c3ncc(C(F)(F)F)cc3Cl)cn2n1	-19.4	59.5*	-14.7	57.7*	26.1	36.2	26.0	40.4	76.6*	78.9*	28.4
CCc1c(O)nc(SCC(=O)N2CCc3cc(OC)c(OC)cc3[C@@H]2C)[nH]c1=O	-10.1	-1.2	13.8	-0.2	-0.5	x	x	x	x	x	x
Cc1ccc(CSc2ccc(-c3ccco3)nn2)cc1	84.1*	68.5*	-0.3	40.3	-1.3	30.9	33.0	77.2*	96.0*	68.7*	29.8
O=C(N/N=C/c1ccc(OC(=O)c2ccccc2Br)cc1)c1ccccn1	-8.6	71.4*	-1.3	21.4	-8.8	x	4.3	3.2	9.0	11.2	6.1
Cc1[nH]n(-c2ccccc2)c(=O)c1N=Nc1ccc(C(=O)O)cc1	-11.4	8.4	27.9	3.6	2.4	x	x	x	x	x	x
Cc1ccc(C(=O)NCCCNC(=O)COc2ccc(C)c(C)c2)cn1	-2.0	9.3	10.2	0.2	2.1	x	x	x	x	x	x
CC(C)C[C@H]1COc2cc(N3CC[C@H](O)C3)ccc2S(=O)(=O)N1	x	x	11.8	0.9	x	x	x	x	x	x	x
COCCNC(=S)N1CCc2cc(OC)c(OC)cc2C1COc1ccc(C(C)C)cc1 (configuration not stated)	1.2	5.2	-5.9	9.0	-2.3	5.1	x	x	x	x	x
CCCc1ccc(C(=O)/C=C/N(C)C)cc1	-1.5	16.4	12.5	12.5	13.6	27.4	x	x	x	x	x
SMILES	SENP6 block	SENP7 block	SENP8 block-1	C8 TRAIL sens	SENP8 block-2	PPC-1+TRAIL kill	SENP8 conf	SENP6 confirm	SENP7 conf	Casp3 select	Luc interf
C/C(=N\NC(=O)c1cc(O)ccc1O)c1cccc(NC(=O)c2cccc(Cl)c2)c1	0.0	-4.9	5.7	9.4	-4.2	x	x	x	x	x	x
CC(=O)c1ccccc1NC(=O)COC(=O)Cc1cccc(C(F)(F)F)c1	-13.0	-3.6	7.2	2.4	-7.8	x	x	x	x	x	x
Cc1cc2nc(-c3ccc(NC(=O)C(C)C)cc3)oc2cc1C	25.7	70.2*	i	20.7	20.8	12.3	13.5	14.2	28.8	45.1	17.4
O=C(Nc1nnc(CSCc2ccccc2F)s1)c1cccc([N+](=O)[O-])c1	55.7*	3.6	-18.9	10.4	25.0	8.0	9.7	5.6	1.5	7.0	0.8
COc1ccc(O)c(-c2cc(-c3ccc(F)cc3)n[nH]2)c1	56.1*	43.2	-9.8	21.2	40.0	x	61.5*	58.9*	77.6*	20.4	68.3*
COCc1ccc(C(=O)N2CCCC(C(=O)c3ccc(SC)cc3)C2)s1 (configuration not stated)	-10.3	-9.3	4.8	4.2	-10.9	x	x	x	x	x	x
Oc1cc(NCc2ccc(Cl)cc2)cc2cccnc12	14.4	7.1	9.0	9.2	14.3	x	x	x	x	x	x
O=C1C(Cl)=C(Nc2ccccc2O)C(=O)N1c1ccccc1	51.6*	26.8	19.0	0.3	14.1	-1.5	41.7	38.1	65.7*	60.1*	50.8*
CCCCCCCCN1C(=O)[C@H](CC(=O)NCCC(C)C)C[C@@]2(C(=O)OCC)CCC=C12	x	x	19.7	-9.0	x	x	x	x	x	x	x
Cc1ccc(S(=O)(=O)N(C)c2ccc(C(=O)N(C)Cc3nc4ccccc4c(=O)[nH]3)cc2)cc1	-17.6	-5.7	1.8	-15.9	-6.3	x	x	x	x	x	x
S=C1NC2CCCCC2N1 (configuration not stated)	-4.0	-5.7	2.5	-8.8	-9.9	11.0	x	x	x	x	x
Cc1c(C(=O)Nc2ccc3c(c2)OCO3)oc2ccccc12	70.3*	67.3*	2.2	36.9	58.4*	x	75.0*	74.6*	92.5*	59.0*	64.6*

Screening results: PubChem, Sanford-Burnham Center for Chemical Genomics
